Compound activity: PubChem, National Center for Advancing Translational Sciences (NCATS)
HCV inhibitor = inhibitors of hepatitis C virus infection. Huh7.5.1 HCVcc-Cre infection, luciferase reporter, 44 h. Potency, µM (top dose mostly 41.8 µM), usual class: inhibitors. 340,000 tested, 3.4% active. AID 651820
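Infectious HCVcc-Cre (~0.5 moi) was added to cells just after compound, with cells seeded 4 h earlier at 1,000 per well. Luciferase activity after 44 h culture reported infection; substrate was incubated 15 min at room temperature before reading.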
HCMV inh = blocks human cytomegalovirus replication; activity change, negative = inhibition, % at 57.5 µM; HFF cells, HCMV-luciferase reporter, 72 h; stronger effect = lower value; AID 1259415; 410,000 tested, 4.5% active; in the data active = activity change below about -60%; inconclusive = no clear call, values can overlap the other calls; inactive = above about -39%
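Two-dose cell screen: HFF monolayers treated with compounds and infected with luciferase-expressing HCMV at 1 PFU/cell, 72 h at 37C, then lysed for luciferase measurement.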
Pf growth 48h = inhibits P. falciparum growth in the first generation, 48 h; P. falciparum luciferase growth in erythrocytes, 48 h; Potency, µM (series often up to 28.7 µM), actives largely listed as inhibitors; 310,000 tested, 5.9% active
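Firefly luciferase activity from engineered P. falciparum reports growth; inhibitors lower the luminescent signal. Cultures contained 2% hematocrit erythrocytes at 0.1% final parasitemia.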
LASV entry inh = blocks Lassa virus binding to or entry into cells | Lassa virus pseudotype entry inhibition, cell reporter | Potency, µM (doses to about 37.9 µM), most hits filed as inhibitors | 300,000 tested, 1.2% active | AID 540256; calls by dose curve; tested in HEK293 cells; also: nearly all actives have a fitted effect of over 50% in size
Pf growth 96h = P. falciparum growth inhibition at 96 hour, primary screen for plastid delayed-death inhibitors; P. falciparum luciferase reporter growth, 96 h; Potency, µM (top dose mostly 28.7 µM), hits mostly inhibitors; 320,000 tested, 6.9% active; AID 504834
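Erythrocytes infected with luciferase-expressing P. falciparum were dispensed at 2% hematocrit and 0.05% parasitemia (final), then incubated with compounds 96 hours at 37 C in 5% CO2. Luminescence after detection reagent addition reported growth.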
MARV entry inh = blocks Marburg virus binding to or entry into cells | Marburg virus pseudotyped entry inhibition, cell reporter | Potency, µM (doses to about 37.8 µM), hits mostly inhibitors | 300,000 tested, 1.8% active; calls by dose curve; tested in HEK293 cells
Each line names hits and unclear results; the compound was inactive in the other large screens. The list is not random: actives were taken first. Their share in the collection is about 14%. Unless noted, calls follow the shape of the dose curve; as a rule, active = well fitted inhibition curve with a large enough effect; inconclusive = small, poorly fitted or top-dose-only effect, or another doubt; inactive = no such curve, though single readings can be large or run the other way.

COc1ccc(NC(=O)c2nnn(Cc3nc(-c4cc(OC)c(OC)c(OC)c4)oc3C)c2C)cc1Cl	MARV entry inh inconclusive (no result: HCV inhibitor, Pf growth 48h, Pf growth 96h)
O=C(CN1CCCc2ccccc21)Nc1cccc(S(=O)(=O)N2CCOCC2)c1	Pf growth 48h inconclusive, Pf growth 96h inconclusive
CC1C(=O)N(c2ccc(S(=O)(=O)N(C)C)cc2)C1(/C=C/c1ccccc1)C(=O)NC1CCCC1 (stereo not drawn)	Pf growth 48h 9.3µM, LASV entry inh inconclusive, MARV entry inh inconclusive
CCOc1ccc2oc(C(=O)OCC(=O)NCC3CCCO3)c(C)c2c1 (stereo not drawn)	HCV inhibitor inconclusive, LASV entry inh 11µM
COc1ccc(C(CNC(=O)CCNC(=O)c2ccccc2OC)N2CCCC2)cc1 (stereo not drawn)	Pf growth 48h inconclusive, Pf growth 96h 12µM
CC(=O)C1=NN(c2ccccc2)C(c2ccc3c(c2)OCO3)N1c1ccc(N2CCOCC2)cc1 (stereo not drawn)	HCV inhibitor inconclusive, Pf growth 48h 14.7µM, Pf growth 96h inconclusive
COC(=O)[C@@]12C[C@@H](CC(=O)NCCCN3CCCC3=O)C(=O)N(CCc3ccc(OC)c(OC)c3)C1=CCC(C)(C)C2	none (no result: HCV inhibitor, Pf growth 48h, LASV entry inh, Pf growth 96h, MARV entry inh)
CCOC(=O)c1c(NC(=O)COc2cccc3c2CCN(CC)C3=O)sc2c1CCC2	HCMV inh -80.0, Pf growth 96h inconclusive, MARV entry inh inconclusive
CCN(CC)CCCNc1nc(-c2ccccc2)nc2ccccc12	HCV inhibitor 10µM, HCMV inh inconclusive, Pf growth 48h inconclusive, LASV entry inh inconclusive, Pf growth 96h inconclusive, MARV entry inh 16µM
Cc1ccc(C2C(C#N)=C(N)Oc3cc(N)ccc32)cc1 (stereo not drawn)	none (no result: LASV entry inh, MARV entry inh)
Cc1ccc(NC(=O)CN2C(=O)COc3ccc(S(=O)(=O)N4CCCCC4)cc32)cc1N(C)C	none (no result: HCV inhibitor, Pf growth 48h, Pf growth 96h, MARV entry inh)
CCCCCCCCN1C(=O)[C@H](CC(=O)NCCCCc2ccccc2)C[C@@]2(C(=O)OC)CCCCC=C12	none (no result: HCV inhibitor, Pf growth 48h, LASV entry inh, Pf growth 96h, MARV entry inh)
CCn1c(SCC(=O)n2c(C)c(C)c3ccccc32)nnc1-c1ccco1	Pf growth 96h 6.6µM
Cc1ccc(NC(=S)NC2CC3CCC(C2)N3Cc2ccco2)cc1C (stereo not drawn)	Pf growth 48h inconclusive, LASV entry inh inconclusive, Pf growth 96h 12µM, MARV entry inh inconclusive
COC(=O)c1cc(CNC(=O)c2ccc(S(=O)(=O)N(C)c3ccccc3)cc2)ccc1OC	HCV inhibitor 4µM, Pf growth 48h 3.7µM, Pf growth 96h 12µM
CSc1ccc(CN2CCC(C)(Oc3cccc(C#N)c3)C2)cc1 (stereo not drawn)	none (no result: HCV inhibitor, Pf growth 48h, LASV entry inh, Pf growth 96h, MARV entry inh)
COc1ccc(NC(=O)c2ccco2)cc1NC(=O)COc1ccccc1	HCV inhibitor inconclusive
CCC(=NCCN1CCOCC1)c1c(O)n(-c2ccccc2C)c(=O)[nH]c1=O	none
CCn1cc(C(=O)NC[C@H]2CCCO2)c(=O)c2cc(F)c(N3CCN(C)CC3)cc21	none (no result: HCV inhibitor, HCMV inh, Pf growth 48h, LASV entry inh, Pf growth 96h)
CC(=O)N1[C@@H]2c3ccc(-c4cccnc4)c(=O)n3C[C@@H]2[C@@H](CO)[C@@H]1C(=O)NCc1ccccc1Cl	none (no result: HCV inhibitor, Pf growth 48h, LASV entry inh, Pf growth 96h, MARV entry inh)
Cn1nc(C(=O)N2CCN(c3ccc(Cl)cc3)CC2)c2c1-c1ccccc1SC2	HCMV inh -71.2 (no result: HCV inhibitor, Pf growth 48h, Pf growth 96h)
O=c1c(Cl)c(N2CCOCC2)cnn1-c1nc2ccccc2[nH]1	none (no result: LASV entry inh, MARV entry inh)
COc1ccc(Nc2nc(N3CCCCC3)c3ccccc3n2)cc1	HCV inhibitor inconclusive, HCMV inh -63.9, Pf growth 48h 7.38µM, LASV entry inh inconclusive, Pf growth 96h 4.65µM, MARV entry inh inconclusive
COc1ccccc1N(C)S(=O)(=O)c1ccc(C(=O)Nc2nc(C)cs2)cc1	HCV inhibitor inconclusive, Pf growth 48h inconclusive, LASV entry inh inconclusive, Pf growth 96h inconclusive, MARV entry inh 16µM
O=C(NCC(c1cccs1)N1CCOCC1)c1ccccc1NS(=O)(=O)c1cc([N+](=O)[O-])ccc1Cl (stereo not drawn)	Pf growth 48h inconclusive, Pf growth 96h 13µM
O=C1c2ccccc2C(=O)N1CCC#C/C=C1\c2ccccc2C(=O)N1c1ccccc1	none (no result: HCV inhibitor, Pf growth 48h, LASV entry inh, Pf growth 96h, MARV entry inh)
O=C(NCCC1=CCCCC1)C1CCN(S(=O)(=O)c2cccc3nsnc23)CC1	Pf growth 48h inconclusive, Pf growth 96h 1.9µM
O=C(/C=C/c1ccccc1)NCCC1=CCCCC1	MARV entry inh inconclusive
CCN(CC)c1ccc(/C=C2\SC(=O)N(C(C)C)C2=O)o1	HCV inhibitor 10µM, Pf growth 48h inconclusive, LASV entry inh inconclusive, Pf growth 96h inconclusive, MARV entry inh 11µM (no result: HCMV inh)
CCCCOc1ccc(CN(CCO)CCO)cc1[N+](=O)[O-]	none
Cc1nc(C)c(-c2ccc(SCC(=O)Nc3ccc(Cl)c(Cl)c3)nn2)s1	LASV entry inh inconclusive (no result: HCV inhibitor, Pf growth 48h, Pf growth 96h, MARV entry inh)
COCC1CCN(C(=O)c2cc(COc3ccc4c(c3)CCCC4)on2)C1 (stereo not drawn)	HCV inhibitor inconclusive, LASV entry inh inconclusive
COc1cccc(NC(=O)CCN2C(=O)c3ccccc3Sc3ncccc32)c1	Pf growth 96h 2.9µM (no result: MARV entry inh)
CC1CCCCC12NC(=O)N(CC(=O)N1CCN(S(=O)(=O)/C=C/c3ccccc3)CC1)C2=O (stereo not drawn)	Pf growth 48h 10µM, Pf growth 96h inconclusive (no result: LASV entry inh, MARV entry inh)
Cc1ccccc1OCC(=O)Nc1ccc2nc(SCC(=O)N3CCOCC3)sc2c1	HCMV inh -78 (no result: HCV inhibitor, Pf growth 48h, Pf growth 96h)
CCN(CC)c1ncnc2c1ncn2[C@H]1CN(Cc2ccc3c(c2)OCO3)C[C@@H](CO)O1	none (no result: HCV inhibitor, Pf growth 48h, LASV entry inh, Pf growth 96h, MARV entry inh)
CCN(C(=O)c1cccs1)c1nc(-c2ccc(OC)cc2)cs1	HCV inhibitor inconclusive, Pf growth 96h inconclusive, MARV entry inh inconclusive
Cc1ccc(-c2cc(C(=O)N3CCN(c4ccccc4O)CC3)c3ccccc3n2)o1	Pf growth 48h inconclusive, LASV entry inh inconclusive, Pf growth 96h 13.1µM, MARV entry inh inconclusive
